The supplement of paper PMC9694430
Where a name gives a salt, the structure may show the parent alone.

Experiments:
Assay in all cases: thermal shift delta Tm vs DMSO control; higher = stronger stabilization (binding)
Conditions in all cases: 12.5 µM; protein concentration 2 µM
[1] = tested on: LOC_OS04G57630-cb004
How it was run: (§1)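 Thermal shift values come from differential scanning fluorimetry on purified rice kinase domains made in E. coli, with melting temperatures obtained from Boltzmann fits. Samples of 19.5 μl held 2 μM kinase, 100 mM potassium phosphate pH 7.5, 150 mM NaCl, 10% glycerol, 5 × SYPRO Orange and compound in DMSO, and were heated from 25°C to 95°C at 0.05°C/s. Each shift is a triplicate mean relative to the DMSO-only protein sample.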

[2] = tested on: LOC_OS05G07850-cb002
How it was run: as §1

[3] = tested on: LOC_OS05G16824-cb004
How it was run: as §1

[4] = tested on: LOC_OS05G28520-cb001
How it was run: as §1

[5] = tested on: LOC_OS05G30820-cb001
How it was run: as §1

[6] = tested on: LOC_OS05G43570-cb004
How it was run: as §1

[7] = tested on: T1, LOC_OS06G22820-cb001
T1 sequence (whole entry): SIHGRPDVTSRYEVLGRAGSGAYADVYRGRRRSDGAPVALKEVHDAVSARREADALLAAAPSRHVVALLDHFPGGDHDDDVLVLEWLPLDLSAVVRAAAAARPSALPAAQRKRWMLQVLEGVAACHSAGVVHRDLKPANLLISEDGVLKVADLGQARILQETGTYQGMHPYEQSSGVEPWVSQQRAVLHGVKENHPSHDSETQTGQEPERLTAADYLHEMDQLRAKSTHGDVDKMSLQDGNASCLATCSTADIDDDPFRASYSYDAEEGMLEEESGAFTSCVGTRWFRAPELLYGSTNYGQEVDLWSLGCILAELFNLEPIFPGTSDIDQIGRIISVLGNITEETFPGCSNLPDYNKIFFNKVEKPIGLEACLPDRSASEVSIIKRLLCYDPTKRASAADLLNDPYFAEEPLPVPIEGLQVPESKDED
How it was run: as §1

[8] = tested on: LOC_OS07G06570-cb004
How it was run: as §1

[9] = tested on: LOC_OS07G07230-cb001
How it was run: as §1

[10] = tested on: LOC_OS06G16330-cb003
How it was run: as §1
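Also: purified Escherichia coli-expressed rice kinase domain construct.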

LOC_OS06G16330-cb003, sequence (as listed by the source): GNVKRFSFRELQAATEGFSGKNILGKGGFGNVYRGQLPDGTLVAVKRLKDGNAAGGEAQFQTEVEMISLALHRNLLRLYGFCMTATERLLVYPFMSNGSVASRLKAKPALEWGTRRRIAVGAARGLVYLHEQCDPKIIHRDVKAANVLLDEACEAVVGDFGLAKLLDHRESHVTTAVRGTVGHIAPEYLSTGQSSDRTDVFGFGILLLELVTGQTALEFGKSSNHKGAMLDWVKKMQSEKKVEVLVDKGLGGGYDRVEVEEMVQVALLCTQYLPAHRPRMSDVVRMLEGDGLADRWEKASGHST

SMILES | thermal shift delta Tm [1] [°C] | thermal shift delta Tm [2] [°C] | thermal shift delta Tm [3] [°C] | thermal shift delta Tm [4] [°C] | thermal shift delta Tm [5] [°C] | thermal shift delta Tm [6] [°C] | thermal shift delta Tm [7] [°C] | thermal shift delta Tm [8] [°C] | thermal shift delta Tm [9] [°C] | thermal shift delta Tm [10] [°C]
Cn1cc(C2=C(c3ccc(Cl)cc3Cl)C(=O)NC2=O)c2ccccc21 | 0.28 | 2.36 | 0.19 | 2.17 | 0.49 | 0.84 | 1.02 | 2.2 | 0.68 | 
Cc1[nH]c(/C=C2\C(=O)Nc3ccc(S(=O)(=O)N(C)c4cccc(Cl)c4)cc32)c(C)c1C(=O)N1CCN(C)CC1 | 0.72 | 9.11 |  | 0.18 | 0.55 | -0.03 | 1 | 0.23 | 0.81 | -6.47
C[C@H]1CNCCCN1S(=O)(=O)c1cccc2cncc(F)c12 [Ripasudil (K-115) hydrochloride dihydrate] | 0.43 | 3.53 | -0.98 | 0.51 | 0.26 | 0.76 | 0.46 | 0.19 | 0.2 | 0.41
Cn1sc(=O)n(Cc2ccccc2)c1=O | -1.01 | -2.47 | 4.99 | 1.84 | 0.45 | 0.04 | 0.72 | 0.43 | -0.42 | 
